Assay results taken from PubChem BioAssay AID1224904 (Broad Institute, 2016).
The campaign covered roughly 37,000 compounds. About 290 (0.78%) were called active. Inconclusive results (about 10%) are left out.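 Rule for the calls: active = mean inhibition of at least 10% in the main channel, exceeding the control channel by a set limit; inconclusive = inhibition of 10% or more but channel gap under a set limit; inactive = mean inhibition below 10%.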 The list comes from a sample in which actives are over-represented; it also holds similar structures and randomly drawn compounds.

Experiment: DUX4 transcriptional activity inhibition in cells – 293T cells, Gaussia and Italica luciferase, primary screen (AID 1224904);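 for activity change, negative = inhibition: 0% = median of neutral control wells and -100% = median of positive control wells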
Conditions: 293T-iDUX4 ZSCAN4-Gaussia luciferase reporter, 24 h, stronger effect = lower value, concentration not given here; for Gaussia minus Italica difference: measured here: selective DUX4 reporter inhibition
[1] = measured here: Italica tet-on control reporter

Row | Compound | activity change, negative = inhibition | activity change, negative = inhibition [1] | Gaussia minus Italica difference
1 | Cc1noc(C)c1S(=O)(=O)N(C)C[C@@H]1OCc2ccccc2-c2ccccc2C(=O)N([C@@H](C)CO)C[C@H]1C | 1.81% (inactive) | 12.5% | -10.7%
2 | O=C(C1CCC1)N1CC2(C1)[C@H](c1ccccc1)[C@H](CO)N2Cc1nccs1 | 12.8% (inactive) | 2.26% | 10.6%
3 | COc1cccc(C(=O)N2C[C@@H]3[C@H](c4ccccc42)[C@H](CO)N3Cc2ccccc2F)c1 | -0.575% (inactive) | 3.46% | -4.03%
4 | CC(C)[C@@H]1COCc2cn(nn2)CC[C@@H](C)C(=O)N1 | -4.81% (inactive) | -0.475% | -4.34%
5 | CO[C@H]1CN(C)C(=O)c2ccc(NS(C)(=O)=O)cc2OC[C@@H](C)N(Cc2ccccc2)C[C@@H]1C | 3.45% (inactive) | 1.74% | 1.71%
6 | COc1cccc(C(=O)Nc2ccc3c(c2)C(=O)N(C)[C@H]2CC[C@@H](CC(=O)N[C@H](C)c4ccccc4)O[C@H]2CO3)c1 | -1.13% (inactive) | 0.375% | -1.51%
7 | CCCNC(=O)C[C@H]1CC[C@H]2[C@H](COc3ccc(NC(=O)CC)cc3C(=O)N2C)O1 | 2.97% (inactive) | -1.81% | 4.79%
8 | O=C(C1CCCC1)N1CC2(C1)[C@H](c1ccccc1)[C@H](CO)N2CCC(F)(F)F | -0.604% (inactive) | 2.75% | -3.36%
9 | COCC(=O)N[C@@H]1C=C[C@@H](CC(=O)N2CCCCC2)O[C@@H]1CO | 6.06% (inactive) | -1.08% | 7.14%
10 | CCC(=O)N1CC2(C1)[C@@H](c1ccc(C3=CCCC3)cc1)[C@@H](CO)N2C(=O)COC | 2.59% (inactive) | 3.57% | -0.983%
11 | CCNC[C@@H]1[C@@H](c2ccccc2)[C@@H](CO)N1C(=O)Cc1ccccn1 | -0.0686% (inactive) | 0.573% | -0.642%
12 | O=C(C[C@@H]1CC[C@@H]2[C@H](COC[C@H](O)CN2C(=O)c2cccnc2)O1)NC1Cc2ccccc2C1 | 3.73% (inactive) | -3.66% | 7.39%
13 | CCCN1C[C@@H](C)[C@@H](OC)CN(C)C(=O)c2cc(NC(=O)Nc3cccc(F)c3)ccc2OC[C@@H]1C | -9.36% (inactive) | -5.66% | -3.7%
14 | C[C@@H]1CN([C@@H](C)CO)C(=O)c2c(c3ccccc3n2C)-c2ccccc2CO[C@@H]1CN(C)S(=O)(=O)CC(F)(F)F | 18.5% (inactive) | 1.21% | 17.3%
15 | COc1ccc2c3c([nH]c2c1)[C@@H](CO)N(Cc1cc(F)ccc1F)CC31CN(C(=O)C2CCC2)C1 | -77.2% (active) | -43.6% | -33.6%
16 | O=C(C1CCCCC1)N1CC(=O)N2[C@H](CO)[C@@H](c3ccc(-c4ccccc4F)cc3)[C@@H]2C1 | -8.07% (inactive) | -1.6% | -6.47%
17 | CN(C)C(=O)c1cccc(-c2ccc(C3[C@@H]4CN(S(=O)(=O)c5ccc(F)cc5)C[C@H]3N4)cc2)c1 (some centres undefined) | -0.156% (inactive) | -4.49% | 4.34%
18 | CCNC(=O)[C@H]1[C@H](CO)[C@H]2Cn3c(ccc(-c4ccc(OC)cc4)c3=O)[C@H]2N1Cc1ccccc1 | -4.11% (inactive) | -4.47% | 0.354%
19 | COc1cccc(CNC(=O)[C@@H]2[C@@H](CO)[C@@H]3Cn4c(ccc(-c5ccncc5)c4=O)[C@H]2N3C(C)=O)c1 | -3.74% (inactive) | -3.37% | -0.373%
20 | N#C[C@@H]1[C@@H](c2ccc(-c3ccccc3F)cc2)[C@@H](CO)N1C(=O)C1CC1 | -3.2% (inactive) | -0.917% | -2.29%

Row | Compound | activity change, negative = inhibition | activity change, negative = inhibition [1] | Gaussia minus Italica difference
21 | COc1ccccc1C#Cc1ccc([C@H]2[C@@H](C#N)N(C(=O)C3CCCCC3)[C@@H]2CO)cc1 | -1.13% (inactive) | -0.0756% | -1.05%
22 | CS(=O)(=O)N1C[C@@H](O)COC[C@@H]2O[C@H](CC(=O)NC3Cc4ccccc4C3)CC[C@H]21 | 6.74% (inactive) | -3.08% | 9.82%
23 | CC(C)NC(=O)N1[C@H](CO)[C@@H]2c3ccccc3N(C(=O)Nc3cccc(Cl)c3)C[C@@H]21 | 5.76% (inactive) | 2.62% | 3.13%
24 | COCC(=O)Nc1ccc2c(c1)C(=O)N(C)[C@@H]1CC[C@H](CC(=O)NCCc3ccccc3)O[C@@H]1CO2 | 0.635% (inactive) | 5.13% | -4.5%
25 | COc1ccc2c3c(n(C)c2c1)[C@@H](CO)N(C(=O)c1ccccn1)CC31CN(C)C1 | 15.3% (inactive) | 6.61% | 8.66%
26 | O=C(NC[C@@H]1[C@@H](c2ccccc2)[C@H](CO)N1C(=O)Cc1cccnc1)C1CC1 | 3.18% (inactive) | 4.6% | -1.42%
27 | CC=Cc1ccc2n(c1=O)C[C@@H]1[C@@H](CO)[C@H](C(=O)N(C)C)N(CC3CCOCC3)[C@H]21 (mixture of isomers) | 3.1% (inactive) | 6.26% | -3.17%
28 | O=C(C[C@@H]1C[C@H]2c3cc(NC(=O)Nc4ccccc4F)ccc3O[C@H]2[C@@H](CO)O1)NCc1ccncc1 | -1.77% (inactive) | 0.554% | -2.32%
29 | C[C@@H]1CN([C@H](C)CO)C(=O)c2c(c3ccccc3n2C)-c2ccccc2CO[C@@H]1CN(C)Cc1ccc(F)cc1 | -34.5% (active) | -8.76% | -25.8%
30 | CCN(C[C@@H]1[C@@H](c2ccccc2)[C@H](CO)N1C(C)=O)C(=O)NC(C)C | -4.96% (inactive) | -1.07% | -3.89%
31 | COc1ccccc1NC(=O)N[C@H]1C=C[C@H](CC(=O)N[C@@H](C)c2ccccc2)O[C@H]1CO | -2% (inactive) | -1.1% | -0.906%
32 | CCCNC(=O)C[C@H]1CC[C@H]2[C@@H](COc3ccc(NC(=O)Nc4c(C)noc4C)cc3C(=O)N2C)O1 | 1.35% (inactive) | 1.62% | -0.269%
33 | CCCNC(=O)N1C[C@@H](O)COC[C@H]2O[C@@H](CC(=O)NCCCN3CCOCC3)CC[C@@H]21 | -2.3% (inactive) | 5.46% | -7.76%
34 | COCC(=O)N1[C@H](CNC(=O)c2ccccn2)[C@H](c2ccccc2)[C@@H]1CO | -0.865% (inactive) | 1.68% | -2.54%
35 | C[C@@H](O)C#Cc1ccc([C@@H]2[C@H]3CN(S(=O)(=O)c4ccccc4)CCCCN3[C@H]2CO)cc1 | 25.7% (inactive) | 12.9% | 12.9%
36 | COc1ccc(C#Cc2ccc3c(c2)[C@H]2[C@H](CCN2Cc2nccs2)[C@@H](CO)N3)cc1 | -46.9% (active) | -18.3% | -28.6%
37 | CCS(=O)(=O)N1Cc2cc(C(=O)N(C)C)nc(-c3cccc(-c4ccc(C#N)cc4)c3)c2[C@H]1CCO | 0.897% (inactive) | 2.65% | -1.75%
38 | O=C(Nc1cccc(F)c1)N1CC(=O)N2[C@H](CO)[C@H](c3ccc(C#CC4CC4)cc3)[C@@H]2C1 | 2.91% (inactive) | -11.7% | 14.6%
39 | COc1cc(CN2CC3(CN(S(=O)(=O)c4cn(C)cn4)C3)c3c(n(C)c4cc(OC)ccc34)[C@H]2CO)cc(OC)c1 | -2.88% (inactive) | -0.316% | -2.57%
40 | COc1ccccc1C#Cc1ccc([C@@H]2[C@@H](CO)N3CCCCN(S(C)(=O)=O)C[C@@H]23)cc1 | -1.08% (inactive) | 5.65% | -6.73%

Row | Compound | activity change, negative = inhibition | activity change, negative = inhibition [1] | Gaussia minus Italica difference
41 | O=C1CCC(=O)N[C@H](c2ccccc2)C/C=C\CCN1 | -2.86% (inactive) | -3.05% | 0.183%
42 | COCC#Cc1cnc2c(c1)C(=O)N([C@H](C)CO)C[C@H](C)[C@H](CN(C)Cc1ccc(-c3ccccc3)cc1)O2 | -1.2% (inactive) | -1.59% | 0.393%
43 | CN1C(=O)c2cc(NC(=O)c3cnccn3)ccc2OC[C@@H]2O[C@H](CC(=O)NC3CCC3)CC[C@@H]21 | 3.24% (inactive) | 0.171% | 3.07%
44 | CN1c2ccc(Br)cc2[C@@H]2[C@@H](CCN2C(=O)Cc2ccccc2)[C@@H]1CO | 6.02% (inactive) | 3.73% | 2.29%
45 | CCCN1C[C@@H](C)[C@H](OC)CN(C)C(=O)c2ccc(NC(=O)C3CCOCC3)cc2OC[C@@H]1C | 2.85% (inactive) | 6.21% | -3.36%
46 | O=C(Nc1cccc(F)c1)N1CCCCN2[C@H](CO)[C@H](c3ccc(C#CC4CC4)cc3)[C@@H]2C1 | -32.4% (active) | 5.1% | -37.5%
47 | COc1ccc2c3c(n(C)c2c1)[C@H](CO)N(Cc1ccccc1F)CC31CN(C(=O)C2CCC2)C1 | 6.19% (inactive) | 3.73% | 2.45%
48 | CCC(=O)N1C[C@@H](O)COC[C@H]2O[C@H](CC(=O)NCC3CCCCC3)CC[C@@H]21 | 1.84% (inactive) | 0.272% | 1.57%
49 | CCCNC(=O)N1C[C@@H](O)COC[C@H]2O[C@H](CC(=O)NCCCN3CCOCC3)CC[C@@H]21 | 5.88% (inactive) | 6.39% | -0.509%
50 | O=C(C[C@@H]1CC[C@H]2[C@@H](COC[C@@H](O)CN2C(=O)Nc2ccc(Cl)cc2)O1)NC1Cc2ccccc2C1 | 3.16% (inactive) | 10.4% | -7.28%
51 | CN1C(=O)c2cc(NS(=O)(=O)c3ccc(Cl)cc3)ccc2OC[C@H]2O[C@@H](CC(=O)O)CC[C@H]21 | 2.17% (inactive) | -0.461% | 2.63%
52 | CCC(=O)N1CC2(C1)[C@@H](c1ccc(-c3ccc(C#N)cc3)cc1)[C@H](CO)N2C(C)=O | 10.1% (inactive) | -1.24% | 11.4%
53 | COCC(=O)Nc1ccc2c(c1)OC[C@@H](C)N(C(=O)CC1CC1)C[C@@H](C)[C@@H](OC)CN(C)C2=O | -1.74% (inactive) | -0.0881% | -1.65%
54 | O=C(C[C@@H]1CC[C@H]2[C@@H](COC[C@@H](O)CN2Cc2nccs2)O1)NCc1ccc(-c2ccccc2)cc1 | -5.3% (inactive) | -11.9% | 6.63%
55 | Cc1ccccc1S(=O)(=O)Nc1ccc2c(c1)C(=O)N(C)[C@@H]1CC[C@@H](CC(=O)O)O[C@@H]1CO2 | -2.51% (inactive) | -0.782% | -1.73%
56 | COC(=O)[C@@H]1[C@@H](CO)[C@@H]2Cn3c(ccc(-c4ccccc4F)c3=O)[C@@H]2N1CC1CCOCC1 | -4.32% (inactive) | 8.44% | -12.8%
57 | C/C=C/c1ccc([C@H]2[C@@H](CO)N(S(C)(=O)=O)[C@@H]2CN(C)C(=O)CC)cc1 | -5.98% (inactive) | -3.34% | -2.63%
58 | O=C(Cc1ccccc1)N1C[C@@H]2[C@H](c3ccccc31)[C@@H](CO)N2C(=O)C1CCOCC1 | 1% (inactive) | 2.15% | -1.15%
59 | CCC(=O)N1CC2(C1)CN(Cc1nccs1)[C@@H](CO)c1c2c2ccc(OC)cc2n1C | 20% (inactive) | 2.76% | 17.3%
